Rows were chosen to be rich in hits. Some 11% of all compounds tested hit in one or more screens of this group.
NIH3T3 tox = kills NIH 3T3 cells; 4.3% of 94,000 active; Potency, µM (top dose mostly 96.7 µM), for inactives: at the highest dose activity change, negative = cytotoxicity, hits mostly inhibitors; AID 1345082; NIH 3T3 viability, CellTiter-Glo ATP luminescence, 48-72 h; note: nearly all actives have a fitted effect of over 55% in size
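Cytotoxicity was measured by CellTiter-Glo ATP luminescence after 48 or 72 h compound exposure at 37 °C. Mouse NIH 3T3 fibroblasts were seeded at 400 cells/well and dosed by 23 nL pin transfer.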
NPR1 antag = antagonists of human natriuretic peptide receptor Npr1. Potency, µM (titrated, usually from 46.3 µM), for the others: at the highest dose activity change, negative = inhibition, usual class: inhibitors. HEK293 hNpr1 GloSensor cGMP, ANP-stimulated luminescence. AID 1347048. 1.6% of 76,000 active; calls by dose curve; note: nearly all actives have a fitted effect of over 60% in size
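HEK293 cells stably expressing human Npr1 and cGMP GloSensor pGS-40F, loaded 2 h with 2% GloSensor reagent, given compound 30 min at room temperature. Luminescence read before and 20 min after 0.1 nM hNppA.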
FLuc inh = blocks purified firefly luciferase enzyme activity. P08659. purified P. pyralis luciferase, luminescence, biochemical. Potency, µM (doses to about 115 µM), most hits filed as inhibitors. 2.5% of 76,000 active. AID 1347043; note: nearly all actives have a fitted effect of over 65% in size
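Biochemical qHTS: compound (6-point titration) added to 10uM D-luciferin plus 10uM ATP in Tris acetate pH 7.5 buffer with Mg, Tween-20 and BSA, then purified enzyme at 10nM; light output imaged.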
HEK cytotox = HEK 293 cell cytotoxicity; HEK 293 viability, ATP luminescence (CellTiter-Glo), 48-72 h; Potency, µM (series often up to 115 µM), for the others: at the top dose activity change, negative = cytotoxicity, actives largely listed as inhibitors; 6.6% of 94,000 active; AID 1345083; note: nearly all actives have a fitted effect of over 60% in size
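Read-out: CellTiter-Glo ATP luminescence. Cells: HEK 293, 250 cells/well. Exposure: 48 or 72 hr, 37 degree Celsius.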
Numbers without * were called inactive; i = inactive; ? = inconclusive; · = not tested or not shown; [ ] = dose if it differs, or a comment. Unless noted, calls come from the whole dose curve; as a rule, active = well fitted curve in the direction sought with a large enough effect; inconclusive = small, poorly fitted or top-dose-only effect, or another doubt; inactive = no such curve, though single readings can be large; an effect the other way counts as inactive or inconclusive. % is set by controls: 0 for no effect and ±100 for the full control effect; potency is the fitted concentration of half-maximal effect.

SMILES	NIH3T3 tox	NPR1 antag	FLuc inh	HEK cytotox
CN(C)c1cccc(NC(=O)Cc2c[nH]c3ncc(-c4ccccc4)cc23)c1	?	?	i	?
CC(C)CS(=O)(=O)Nc1ccc([C@H]2OCC(=O)N(Cc3ccc(F)cc3)[C@@H]2CO)cc1	-21.8%	4.7%	i	?
COc1ccc(F)cc1-c1cccc(C(=O)NCCNC(=O)Nc2ccccc2F)c1	?	·	·	20µM*
COc1ccc(-c2cc(N3CCCC(NC(=O)c4ccc(N(C)C)cc4)C3)n[nH]2)cc1 (stereo not given)	?	-23.8%	7.08µM*	44.7µM*
COc1ccc(CCNC(=O)C2CCCN(Cc3cccc(-c4ccc(F)cc4F)c3)C2)cc1 (stereo not given)	?	·	·	10µM*
CN1CCN(c2ccc3ncc(Nc4ccc(OC(F)(F)F)cc4)n3n2)CC1	35.5µM*	-20.1%[70.6 µM]	i	50.1µM*
Cc1ccc(Nc2ccnc(N3CCN(C(=O)c4ccccc4C)CC3)n2)cc1	35.5µM*	·	·	39.8µM*
COc1ccc(CC(=O)N2CCC(C(=O)N3CCC(c4nc5ccncc5[nH]4)C3)CC2)cc1 (stereo not given)	-18.7%	·	·	4.6%
COc1ccccc1Nc1ncc2c(n1)CN(C(=O)c1ccc(Oc3ccccc3)cc1)CCN2	?	-3.7%	i	35.5µM*
CC(C)NC(=O)[C@@H]1CCCN1c1nccc(Nc2ccccc2Cl)n1	-29.1%	·	·	?
CC1CCN(CC2CCCN(C(=O)Nc3ccccc3F)CC2)CC1 (stereo not given)	?	1.0%	i	?
O=C1c2c(nc(CNc3ccccc3Cl)n2Cc2ccccc2)NCCN1CC1CC1	89.1µM*	-17.4%[70.6 µM]	i	100µM*
Cc1noc(C)c1-c1cc2cc(CO)oc2c(NCc2cccc(F)c2)n1	25.1µM*	-16.2%[70.6 µM]	i	?
O=C(Cc1cccs1)N1CCCN(c2cc(-c3ccc(Br)cc3)[nH]n2)CC1	35.5µM*	?	i	44.7µM*
CC1=C[C@@H](CN2CCC(C(N)=O)CC2)[C@H](C(C)C)C[C@H]1Cc1nnc(-c2ccc(C)cc2)o1	31.6µM*	8.7%	i	35.5µM*
CCOC(=O)C1CCN(C(=O)C2CCCN(c3cnn(C)c(=O)c3)C2)CC1 (stereo not given)	-20.2%	-6.1%	i	-13.6%
CC(C)NC(=O)c1cc(-c2ccc(F)cc2)cn1C	-4.5%	7.2%	i	-1.5%
O=C(c1ccc(F)cc1)N1CCC(c2nn(-c3ccc(Cl)cc3)c(=O)[nH]2)CC1	-25.7%	-5.4%	i	?
Cc1ccc(OCCC2CCN(C(=O)CCc3ccccc3)C2)cc1 (stereo not given)	?	-1.2%	i	?
CN1CCC(NC(=O)c2cccc3c2CCN3C(=O)Nc2ccccc2)CC1	?	-6.6%	22.4µM*	-8.0%
Cc1cccc(-c2noc([C@@H]3Cc4nc[nH]c4CN3C(=O)C3CCCCC3)n2)c1	?	-0.8%[70.6 µM]	56.2µM*	?
COC(=O)CNC(=O)c1nc(-c2ccc([S+](C)(=O)[O-])cc2)c2cnccn12	i	·	·	i
Cc1nc(-c2ccc(Cl)cc2)n(Cc2ccc(F)c(F)c2)c(=O)c1CCO	?	-22.9%	i	44.7µM*
Cc1cccc(NC(=O)N2C[C@@H](F)C[C@H]2C(=O)N2CCc3ccccc3C2)c1	-9.8%	-17.2%	?	-6.2%
O=C(NCc1ccc(F)cc1)c1nc2cccnc2n(C2CC2)c1=O	-28.3%	·	·	-4.2%
SMILES	NIH3T3 tox	NPR1 antag	FLuc inh	HEK cytotox
CC(C)Cn1c(=O)c(C(=O)Nc2ccc(F)cc2)nc2cccnc21	-14.1%[138 µM]	·	·	-25.0%[172 µM]
CC(C)NC(=O)c1ccccc1OCC1CCCN(Cc2ccc3[nH]ccc3c2)C1 (stereo not given)	-44.7%	·	·	?
CN1CC(=O)N(c2ccc(Cl)cc2)Cc2c(NC3CCCCC3)ncnc21	?	6.2%	i	?
Cc1nc2c(c(-c3ccc(Cl)cc3)n1)CN([S+](=O)([O-])c1ccsc1)CC2	22.4µM*	12.3%	i	-28.3%
COc1ccc(NC(=O)[C@@H]2C[C@H](c3ccc(F)cc3)N(Cc3ccccc3Cl)C2)cn1	22.4µM*	-29.7%[70.6 µM]	i	28.2µM*
N#Cc1ccc(S(=O)(=O)N2CCCN(S(=O)(=O)c3ccccc3)CCC(=O)NCC2)cc1	-16.4%	-1.1%	i	-6.4%
CN1c2cc(C(=O)Nc3ccc(S(N)(=O)=O)cc3)ccc2C(=O)N2CCCCC21 (stereo not given)	-37.5%	-1.4%	i	-5.7%
O=C1NCc2ccccc2CC12CCCN2Cc1cc(F)ccc1F (stereo not given)	?	·	·	35.5µM*
CCn1ncc(N2CCCC(CC(=O)N3CCN(c4cccc(Cl)c4)CC3)C2)cc1=O (stereo not given)	?	?	i	35.5µM*
COc1ccc(-n2nc(C3CCCN(C(=O)c4ccccc4C)C3)[nH]c2=O)cc1 (stereo not given)	-17.3%	28.2%	i	?
Cc1ccc(CNC(=O)CCC2CCCN(S(=O)(=O)c3ccccc3F)C2)o1 (stereo not given)	-24.0%	·	·	?
CCc1nc2c(c(-c3ccc(O)cc3)n1)CCN(C(=O)Cc1ccccn1)CC2	-6.3%	·	·	i
COc1ccc(-c2cc3c(=O)n(CCNC(=O)c4cccc(OC)c4OC)ccn3n2)cc1	?	-15.1%	6.31µM*	35.5µM*
Cc1ccc(Cl)cc1N1CCN(C(=O)CCn2ccn3nc4c(c3c2=O)CCCC4)CC1	?	?	i	?
Cc1cc(C(=O)NC[C@@H]2CC[C@H]3C[C@@H]2C3(C)C)ccc1Cl	35.5µM*	?	i	?
Cc1cn2nnc(C(=O)NCC(C)c3ccccc3)c2c(=O)[nH]1 (stereo not given)	?	-2.5%	i	3.4%
COCC(=O)NC[C@H]1CCN(Cc2cccs2)C[C@H]1N(C)C	-8.6%	2.3%	i	-24.0%
FC(F)(F)c1cccc(C2=NOC3(CCCN(Cc4cccs4)C3)C2)c1 (stereo not given)	35.5µM*	-9.4%	i	?
Cc1ccccc1C(=O)NC1CCN(Cc2cccc(-c3ccc(F)c(F)c3)c2)CC1	?	·	·	50.1µM*
O=C(Nc1cccc(F)c1)N1Cc2[nH]cnc2C[C@H]1c1nc(-c2ccc(Cl)cc2)no1	?	-14.6%	39.8µM*	79.4µM*
CC(C)CN1C(=O)COC[C@@H]1[C@H](O)c1ccc(NC(=O)c2ccc3c(c2)OCO3)cc1	-12.5%[138 µM]	-0.9%[70.6 µM]	63.1µM*	-21.8%[172 µM]
O=C(Cc1ccc(F)cc1)N1CCCN(c2ccnc3ccnn23)CC1	-32.2%	·	·	-23.8%
COc1ccc2nc3n(c2c1)[C@@H](CNC(C)C)COC3	100µM*	1.1%[70.6 µM]	i	-13.9%[230 µM]
O=C(Nc1cccc(C(F)(F)F)c1)c1cnc2c(c1)N(Cc1ccccc1)CCC2	31.6µM*	-30.3%[70.6 µM]	i	63.1µM*
Cc1ccc(C)c(OCC(=O)c2ccc3c(c2)N(C(C)C(=O)NCC2CCCO2)C(=O)CO3)c1 (stereo not given)	-22.0%	6.1%	i	44.7µM*
